KCNQ2 inh – KCNQ2 (rat) channel inhibition | 310,000 compounds, 1.1% hits | B-score at 10 µM | O88943 | CHO-K1 KCNQ2, FluxOR thallium flux, 20 min; active compounds read low;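 active = fluorescence ratio B-score at most minus 3 library SDs, with starting brightness B-score within 2 library SDs, cut at about -5.5 in these data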
KCNQ2 enhance – potentiators of rat KCNQ2 potassium channel | B-score at 10 µM | 310,000 compounds, 0.54% hits | AID 2239 | CHO-K1 KCNQ2, FluxOR thallium flux fluorescence; active compounds read high | O88943;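 active = fluorescence ratio B-score at least 3 SD of library B-scores, with initial fluorescence B-score within 3 of them, cut at about 5.3 in these data; same plate scores as AID 2156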;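 also: B-score of peak minus minimum over baseline fluorescence ratio after K+ and Tl+ stimulus; positive B-score means potentiation of KCNQ2 with more thallium influx and brighter signal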
Kir21 conf inh – confirmation of mouse Kir2.1 potassium channel inhibitors. shares compounds with KCNQ2 enhance. Kir2.1-expressing cells, FluxOR thallium flux fluorescence; active compounds read low. Tl flux remaining, % of negative control (active compounds read low), % at 10 µM. 2,300 compounds, 41% hits;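 active = Primary-screen hit whose thallium flux fell at least 3 control SD below untreated wells in both duplicates, with normal baseline fluorescence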;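 also: 0% = blank wells without stimulus and 100% = stimulated no-compound controls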
Target sequence (P35561 whole entry, looked up): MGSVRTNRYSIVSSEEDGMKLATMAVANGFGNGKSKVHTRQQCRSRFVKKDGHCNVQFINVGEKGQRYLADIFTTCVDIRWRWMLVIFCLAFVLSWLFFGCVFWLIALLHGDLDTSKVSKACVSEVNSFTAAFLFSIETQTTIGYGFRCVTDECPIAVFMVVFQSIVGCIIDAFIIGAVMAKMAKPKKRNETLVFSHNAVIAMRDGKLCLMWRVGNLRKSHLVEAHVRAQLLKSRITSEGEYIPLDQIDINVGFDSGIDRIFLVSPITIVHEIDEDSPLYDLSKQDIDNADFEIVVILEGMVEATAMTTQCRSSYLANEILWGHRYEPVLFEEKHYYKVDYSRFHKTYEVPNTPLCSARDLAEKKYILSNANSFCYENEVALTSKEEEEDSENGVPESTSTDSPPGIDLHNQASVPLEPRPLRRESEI
HEK293 Tl flux – counter-screen for Kir2.1 inhibitors: effect in parental HEK293 cells. 2,300 compounds, 19% hits. FluxOR signal as % of negative control (100 = no effect), % at 10 µM. shares compounds with KCNQ2 enhance. FluxOR thallium flux fluorescence; 0% = unstimulated blank wells;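 active = dye signal at least 3 control SD above or below untreated wells in both duplicates, raw fluorescence within 3, either direction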;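 also: percent is based on the flux ratio of peak minus minimum fluorescence over baseline F0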
CHO-K1 ctr – parental CHO-K1 activity in KCNQ2 potentiator counter-screen | shares compounds with KCNQ2 enhance | parental CHO-K1 cells, FluxOR thallium flux fluorescence; zero = vehicle mean+3SD, 100% = vehicle-minus-blank window | activity increase over 3SD of controls, % at 10 µM | AID 2282 | 1,200 compounds, 43% hits;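 active = signal rise of at least 3 SD above the untreated control mean, in both duplicate wells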;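 also: counter screen of KCNQ2 potentiator hits so any rise reflects channel-independent effects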
KCNQ1 pot spec – tests whether KCNQ2 potentiators also act on human KCNQ1. shares compounds with KCNQ2 enhance. CHO KCNQ1 stable, FluxOR thallium flux fluorescence; beyond 3SD, as % of vehicle-control signal. activation over 3SD threshold, % at 10 µM. 1,200 compounds, 28% hits;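 active = fluorescence ratio rise of at least 3 SD of vehicle wells above their mean, in both replicate wells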;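 also: 0% = vehicle mean plus 3 SD and 100% = vehicle minus unstimulated blank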
KCNQ2 pot confirm – confirmation of rat KCNQ2 potassium channel potentiators; 1,200 compounds, 68% hits; AID 2287; CHO-KCNQ2 cells, FluxOR thallium flux fluorescence; potentiation, less the hit threshold, % at 10 µM; shares compounds with KCNQ2 enhance;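 active = fluorescence ratio rising 3 SD or more over the vehicle control mean in both replicates, plus primary screen hit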;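 also: peak minus minimum thallium fluorescence divided by baseline after K/Tl stimulus; 0% = vehicle mean plus 3 SD and 100% = vehicle minus unstimulated blank difference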
Kir21 spec – mouse Kir2.1 off-target activity of KCNQ2 potentiators | shares compounds with KCNQ2 enhance | 1,200 compounds, 2% hits | activity over 3SD threshold, % at 10 µM | HEK293 Kir2.1, FluxOR thallium flux fluorescence;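 active = fluorescence ratio rise of at least 3 SD above the vehicle-control mean, seen in both replicates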;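 also: 0% = vehicle mean plus 3 SD and 100% = vehicle minus no-stimulus blank window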
KCNQ2 W236L pot – rat KCNQ2 W236L mutant potentiation by KCNQ2 potentiators; shares compounds with KCNQ2 enhance; CHO KCNQ2-W236L, automated patch clamp current; current increase over 3SD of negative controls (%), active compounds read high, % at 25 µM; 940 compounds, 10% hits;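 active = current increase at least 3 SD of the untreated controls above them in both duplicate recordings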
Active calls of the source: *; i = inactive; x = not tested or not shown. Hits are enriched below; roughly 1.6% of the tested compounds scored in any of these assays.

SMILES | KCNQ2 inh | KCNQ2 enhance | Kir21 conf inh | HEK293 Tl flux | others
CC(=O)/C=C/n1c(=S)oc2ccccc21 | i | 5.4* | i | i | CHO-K1 ctr=-4;KCNQ1 pot spec=-10;KCNQ2 pot confirm=-12;Kir21 spec=-31
COc1ccc(CC(=O)N2CCc3cc(OC)c(OC)cc3C2C)c(OC)c1 (configuration not stated) | i | 1.1 | x | x
O=C(NCc1ccccc1)C(c1ccncc1)N(C(=O)c1csnn1)c1cccc(F)c1 (configuration not stated) | i | x | x | x
CCOC(=O)c1sc(=S)n(C)c1NC(=O)c1ccccc1 | i | x | x | x
O=C1C2CCCCC2C(=O)N1c1ccc(S(=O)(=O)Nc2ncccn2)cc1 (configuration not stated) | i | 0.58 | x | x
Cc1cc(OC(C)C(=O)NNC(=O)Nc2ccc(F)cc2F)cc(C)c1Cl (configuration not stated) | i | 7.5* | i | i | CHO-K1 ctr=-4;KCNQ1 pot spec=-11;KCNQ2 pot confirm=-3;Kir21 spec=-29;KCNQ2 W236L pot=i
CN(Cc1ccsc1)C(=O)CCc1nnc(CCCc2ccccc2)o1 | i | x | x | x
OC(CC#CCN1CCCC1)(c1ccccc1)c1ccccc1 | i | x | x | x
O=c1c2cc(Br)ccc2nc(-c2ccc(Cl)cc2)n1O | i | 17* | i | 566%* | CHO-K1 ctr=-8;KCNQ1 pot spec=41*;KCNQ2 pot confirm=93*;Kir21 spec=15*;KCNQ2 W236L pot=i
CCOC(=O)/C(C)=N/NC(=O)c1ccc([N+](=O)[O-])cc1 | i | 5.1 | x | x
COC(=O)c1sccc1NC(=S)NCc1ccc(Cl)cc1 | i | 7.2* | i | 212%* | CHO-K1 ctr=2.7*;KCNQ1 pot spec=-20;KCNQ2 pot confirm=38*;Kir21 spec=-22;KCNQ2 W236L pot=i
CCOc1ccc(C2CC(=O)N(Nc3ccc([N+](=O)[O-])cc3[N+](=O)[O-])C2=O)cc1 (configuration not stated) | i | 0.86 | x | x
CC(C(=O)N1c2ccc(F)cc2CCC1C)N1C(=O)c2ccccc2C1=O (configuration not stated) | i | 7.6* | i | 123%* | CHO-K1 ctr=103*;KCNQ1 pot spec=-9;KCNQ2 pot confirm=-12;Kir21 spec=-32
c1ccc(COc2ccccc2CNC23CC4CC(CC(C4)C2)C3)cc1 | i | x | 42%* | i
CCn1c(SCC(=O)NNC(=O)c2ccc(OC)cc2)nnc1-c1cccnc1 | i | 0.57 | x | x
COc1ccc2nc(N3CCCC(C(=O)NCCCN4C(C)CCCC4C)C3)sc2c1 (configuration not stated) | i | 1.4 | x | x
CC[C@@H](NS(=O)(=O)c1ccc(C)cc1)C(=O)Oc1ccc2c3c(c(=O)oc2c1)CCC3 | i | 0.64 | x | x
O=C(NCc1cccs1)c1ccc([N+](=O)[O-])cc1Cl | i | 0.58 | x | x
COc1ccc(CCNCc2c(OC)ccc3ccccc23)cc1OC | i | 0.43 | x | x
O=C(NNC(=O)c1cc2ccccc2cc1O)c1cccs1 | i | 1.2 | x | x
CC(CCc1ccccc1)NC(=O)COC(=O)C12CC3CC(CC(Br)(C3)C1)C2 (configuration not stated) | i | x | x | x
C=CCn1c(=NC(=O)c2ccccc2[N+](=O)[O-])sc2cc(S(C)(=O)=O)ccc21 | i | x | x | x
CC(C)CC(NC(=O)C1CCCCC1)C(=O)NC(C)c1ccccc1 (configuration not stated) | i | 18* | i | i | CHO-K1 ctr=3.7*;KCNQ1 pot spec=-25;KCNQ2 pot confirm=29*;Kir21 spec=-39;KCNQ2 W236L pot=i
COc1cc(CCN2C(=O)c3cccc4cccc(c34)C2=O)c(S(=O)(=O)N2CCCCCC2)cc1OC | i | x | x | x
C=C[C@@]1(C)CC(=O)[C@]2(O)[C@@]3(C)[C@@H](O)CCC(C)(C)[C@@H]3[C@H](O)[C@H](OC(C)=O)[C@@]2(C)O1 | i | 8.9* | i | i | CHO-K1 ctr=-13;KCNQ1 pot spec=-26;KCNQ2 pot confirm=7.1*;Kir21 spec=-37;KCNQ2 W236L pot=2.3%*
